# Measurements from PubChem BioAssay (NCI).
# Compounds without any hit were thinned out: in the full panel of roughly 83,000, 20% have a hit.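 Each cell line was grown in a 96-well plate and treated with one concentration of compound for 48 hours. Values below 10 were considered active.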 Unmarked numbers belong to inactive results. Activity calls are given as the source filed them.
# Experiments:
# Experiment in all cases: NCI-60 one-dose screen, 48 h (100 = growth as untreated, 0 = no growth, -100 = all killed)
# HCT-15 colon = conditions: 10 µM unless noted
# HT29 colon = conditions: 10 µM unless noted
# SNB-75 CNS = conditions: 10 µM unless noted
# SNB-19 CNS = conditions: 10 µM unless noted
# U251 CNS = conditions: 10 µM unless noted
# PC-3 prostate = conditions: 10 µM unless noted
# SK-MEL-5 melanoma = conditions: 10 µM unless noted
# UACC-62 melanoma = conditions: 10 µM unless noted
# LOX IMVI melanoma = conditions: 10 µM unless noted
# SK-MEL-28 melanoma = conditions: 10 µM unless noted
# SK-MEL-2 melanoma = conditions: 10 µM unless noted
# EKVX NSCLC = conditions: 10 µM unless noted
# SN12C renal = conditions: 10 µM unless noted
# UO-31 renal = conditions: 10 µM unless noted
# ACHN renal = conditions: 10 µM unless noted
# CAKI-1 renal = conditions: 10 µM
# A498 renal = conditions: 10 µM unless noted
# CCRF-CEM leukemia = conditions: 10 µM unless noted
# MOLT-4 leukemia = conditions: 10 µM unless noted
SMILES,growth (HCT-15 colon),growth (HT29 colon),growth (SNB-75 CNS),growth (SNB-19 CNS),growth (U251 CNS),growth (PC-3 prostate),growth (SK-MEL-5 melanoma),growth (UACC-62 melanoma),growth (LOX IMVI melanoma),growth (SK-MEL-28 melanoma),growth (SK-MEL-2 melanoma),growth (EKVX NSCLC),growth (SN12C renal),growth (UO-31 renal),growth (ACHN renal),growth (CAKI-1 renal),growth (A498 renal),growth (CCRF-CEM leukemia),growth (MOLT-4 leukemia)
Cc1cn(-c2cc(C(=O)Nc3cccc(-n4ccc5c(NC(=O)c6ccccc6)nccc54)c3)cc(C(F)(F)F)c2)cn1,4.61% (active),-41.2% (active),27.2%,28.9%,-3.87% (active),18.5%,-54.5% (active),27.1%,5.46% (active),33.3%,11.2%,45.6%,21.7%,15.5%,27.6%,2.7% (active),16.1%,-21.7% (active),12.4%
Cc1cc(NC(=O)c2cccc(C(F)(F)F)c2)ccc1-n1ccc2c(NC(=O)c3ccccc3)nccc21,92.3%,94.5%,91.2%,98.4%,95.7%,74.6%,101%,96.9%,101%,104%,101%,94.1%,94%,78.5%,106%,93.1%,112%,88.3%,87.8%
CCCCCCCCCCCCCCCC(=O)NS(=O)(=O)OC[C@H]1O[C@@H](n2cnc3c(N)ncnc32)[C@H](O)[C@@H]1O,-8.55% (active),-17.1% (active),-41.6% (active),-53.7% (active),-87.5% (active),-52.4% (active),-88.8% (active),-48.9% (active),-64.8% (active),-59.7% (active),-24.7% (active),-8.18% (active),-12.9% (active),-69.8% (active),-18.6% (active),-61.4% (active),-95.6% (active),5.11% (active),-4.18% (active)
O=C1COc2ccccc2C(=O)N1CCCCNc1ccccc1,90.6%,81.8%,106%,94.1%,85.7%,47.2%,99.3%,95%,101%,103%,104%,106%,58.4%,12.2%,110%,107%,97.8%,1.06% (active),34.1%
O=C(Nc1ccc(-n2ccc3c(NC(=O)c4ccccc4)ncnc32)cc1)c1cccc(C(F)(F)F)c1,19.7%,22%,63.9%,57.4%,27.3%,43.7%,33.1%,25.4%,3.47% (active),71.2%,85.8%,63.5%,60.7%,45.9%,34%,27.9%,87.5%,28.2%,19.7%
Nc1ncnc2c1ccn2-c1cccc(NC(=O)c2cccc(C(F)(F)F)c2)c1,41.7%,58.4%,67%,88.4%,44.9%,51.7%,41.1%,77.3%,62.2%,85.1%,80.6%,66.6%,88.4%,86.4%,64.1%,69.7%,82.9%,51.3%,52.3%
O=C(Nc1ccc(-n2ccc3c(NC(=O)c4ccccc4)ncnc32)cc1)Nc1ccc(Cl)c(Cl)c1,0.689% (active),-58.2% (active),-5.84% (active),15.6%,-58.6% (active),-52.3% (active),13.7%,48.5%,45.5%,5.26% (active),11.7%,27.3%,15.8%,9.15% (active),27.8%,30.8%,90.5%,-10.2% (active),28.7%
COc1ccc(-c2nn(-c3ccc(NC(=O)Nc4ccc(Cl)c(C(F)(F)F)c4)cc3)cc2-c2ccncc2)cc1Cl,4.89% (active),1.91% (active),32.8%,30.1%,-7.17% (active),4.33% (active),-86.8% (active),0.79% (active),2.18% (active),12.2%,-43.4% (active),11.1%,16.5%,3.92% (active),7.51% (active),-18.8% (active),-5.72% (active),6.6% (active),8.53% (active)
Cc1ccc[n+](CC(=O)c2cccc3ccccc23)c1,102%,102%,96.2%,107%,106%,101%,99.7%,111%,104%,105%,106%,95.9%,102%,89.5%,103%,100%,90%,101%,98%
O=C(Nc1cccc(-n2ccc3c(NC(=O)c4ccccc4)nccc32)c1)Nc1ccc(Cl)c(C(F)(F)F)c1,10.6%,-38.9% (active),54.7%,24.8%,9.27% (active),20.4%,-35.5% (active),20.9%,11.8%,44.5%,-5.89% (active),32.8%,19.2%,27.8%,13.1%,7.43% (active),-3.31% (active),–,12.8%
Nc1ncnc2c1c(-c1ccc(Oc3ccccc3)cc1)nn2C[C@H]1SSC[C@@H]1O,65.7%,5.36% (active),37.3%,66.5%,45.9%,64%,-73.9% (active),-66.7% (active),11.9%,-29.4% (active),-46.5% (active),25.3%,54.5%,17.4%,33.4%,–,27.9%,-15.8% (active),-51.2% (active)
CCCCCCCC(=O)SCC/C=C/[C@@H]1CC(=O)NCc2nc(cs2)C2=N[C@@](C)(CS2)C(=O)N[C@@H](C(C)C)C(=O)N1,61%,-22.4% (active),35.8%,20.8%,-33.5% (active),19.6%,-21.3% (active),-25% (active),-91.8% (active),25.3%,-34.7% (active),32.8%,35.5%,18.9%,7.25% (active),–,-50.3% (active),21.3%,9.36% (active)
NS(=O)(=O)c1ccc(CCN2C(=O)/C(=C\c3ccc(Cl)cc3)C=C2c2ccc(Oc3ccccc3)cc2)cc1,64.8%,65.4%,77.9%,80.3%,74.5%,38.6%,77.4%,68.8%,81%,79.8%,73%,60.1%,78.2%,65.8%,72.3%,–,80.8%,81.4%,48.2%
COc1ccc(C(=O)NC(=O)Nc2ccc3c(c2)NC(=O)/C3=C\c2[nH]c(C)c(C(=O)O)c2C)c(F)c1,47.8%,16.5%,30.4%,79.3%,32.1%,40.2%,28.2%,38.3%,52.4%,57.9%,55.3%,94.4%,57.9%,88.4%,55.2%,–,64.8%,84.3%,86.2%
COc1ccc(C(=O)NC(=O)Nc2ccc3c(c2)NC(=O)/C3=C\c2[nH]c(C)c(CCC(=O)O)c2C)c(F)c1,39.6%,55.6%,44.2%,27%,0.371% (active),30.2%,25.2%,25.7%,26.9%,31.1%,-0.585% (active),73.1%,39.7%,55.6%,67%,–,-0.45% (active),12.2%,54.6%
O=c1c2ccccc2sc2c(N3CCCC3)nc3ccccc3c12,94%,92.3%,86.6%,95.9%,98.5%,83.4%,92.6%,79%,85.9%,120%,127%,103%,91.3%,97%,98.6%,–,73%,92.1%,102%
